# Giardia kill: kills Giardia lamblia | activity change, % at 7.66 µM, hits read low | hit rate 0.15% among 340,000 | Giardia lamblia trophozoite viability; in the data active = activity change below about -80%; inconclusive = between about -30% and that limit;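 note: parasites exposed to compound for two days anaerobically before the ATP read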
#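 ATP-content bioluminescence gauges trophozoite survival. Cells (100/well) receive compound and incubate anaerobically for 48 hrs at 37 deg C; detection reagent follows for 15-30 min at room temperature.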
# DT40 TDP1 no CPT: qHTS for Inhibitors of human tyrosyl-DNA phosphodiesterase 1 (TDP1): qHTS in cells in absence of CPT. DT40 Tdp1-/- hTDP1 cells, no CPT, ATP luminescence, 48 h. Potency, µM (top dose mostly 46.2 µM), inactives show at the top dose activity change, negative = growth inhibition, actives largely listed as inhibitors. hit rate 15% among 420,000. AID 686978, 2013; note: potency is the fitted concentration of half-maximal effect; nearly all actives have a fitted effect of over 55% in size
#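 Cells were dispensed at 400 per well, compounds added by pin tool, plates incubated ≥48 hr at 37 °C, then CellTiter-Glo added for 30 min at room temperature before luminescence reading. Line: DT40 Tdp1-/- complemented with hTDP1; camptothecin omitted.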
# TDP1 cell CPT: DT40-hTDP1 cell growth loss with CPT | chicken DT40 Tdp1-/-;hTDP1 cells + 20 nM CPT, ATP luminescence, 48 h | Potency, µM (top dose mostly 46.2 µM), without a hit: at the top dose activity change, negative = growth inhibition, most hits filed as inhibitors | hit rate 12% among 420,000 | AID 686979; note: potency is the fitted concentration of half-maximal effect; nearly all actives have a fitted effect of over 55% in size
#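 Cell growth measured by CellTiter-Glo luminescence after a minimum 48 h, 37 C compound exposure with 20 nM CPT in Tdp1-knockout DT40 cells stably expressing hTDP1, seeded 400/well; qHTS titration format.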
# IL1B secr inh: inflammasome signaling inhibition, IL-1 beta readout; hit rate 4.7% among 360,000; THP-1 LPS/ATP IL-1B secretion, AlphaLISA, 16 h; hits give low values; activity change, % at 57.5 µM; in the data active = activity change below about -50%; inconclusive = mostly about -30% to -49%
#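 THP-1 cells pretreated 1 hr with compounds (up to 57.5 uM final), then stimulated with LPS (250 ng/mL final) plus ATP (1.25 mM final); secreted IL-1B measured by AlphaLISA after 16 hr, decreased signal indicating inhibition.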
# TDP1 block: blocks human tyrosyl-DNA phosphodiesterase 1; Q9NUW8; recombinant TDP1, AlphaScreen DNA substrate cleavage; Potency, µM (titrated, usually from 130 µM), for the others: at the highest dose activity change, negative = inhibition, actives largely listed as inhibitors; hit rate 0.28% among 350,000; AID 485290; note: potency is the fitted concentration of half-maximal effect; nearly all actives have a fitted effect of over 40% in size
# Target sequence (Q9NUW8 whole entry, looked up): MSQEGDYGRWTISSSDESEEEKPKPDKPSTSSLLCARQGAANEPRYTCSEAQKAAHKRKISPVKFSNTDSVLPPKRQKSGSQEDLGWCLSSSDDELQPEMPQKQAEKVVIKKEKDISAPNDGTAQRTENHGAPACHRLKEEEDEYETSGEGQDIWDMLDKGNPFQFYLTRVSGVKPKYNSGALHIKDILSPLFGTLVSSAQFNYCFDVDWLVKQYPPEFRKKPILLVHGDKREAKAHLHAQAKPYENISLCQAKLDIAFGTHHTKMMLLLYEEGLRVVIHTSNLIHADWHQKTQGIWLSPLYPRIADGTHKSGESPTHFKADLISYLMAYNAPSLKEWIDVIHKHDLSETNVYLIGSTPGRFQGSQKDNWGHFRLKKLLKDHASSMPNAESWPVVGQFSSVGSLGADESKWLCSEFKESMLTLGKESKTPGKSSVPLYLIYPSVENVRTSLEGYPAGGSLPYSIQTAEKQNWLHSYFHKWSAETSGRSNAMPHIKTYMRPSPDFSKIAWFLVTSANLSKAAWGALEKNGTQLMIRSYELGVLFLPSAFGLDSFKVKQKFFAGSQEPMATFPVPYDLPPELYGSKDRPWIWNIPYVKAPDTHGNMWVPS
#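 Tdp1 1 nM final; 15 min RT w/ cpd; substrate 15 nM, 5 min; beads 10 ug/ml, 10 min; AlphaScreen read. Neg ctrl: no enzyme.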
# ELG1 repair inh: blocks ELG1-dependent DNA repair in HEK293T cells | HEK293T ELG1-luciferase reporter, luminescence, 16 h; DNA damage induced by 5-fluorouridine | Potency, µM (doses to about 46.1 µM), without a hit: at the highest dose activity change, negative = inhibition, hits mostly inhibitors | hit rate 2.3% among 330,000; note: potency is the fitted concentration of half-maximal effect; nearly all actives have a fitted effect of over 55% in size
#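 Step one: seed 2,000 cells per well. Step two: pin-transfer compound or DMSO alongside 5-fluorouridine. Step three: incubate 16 hr, 37 °C, 5% CO2. Step four: add ONE-Glo, wait 30 min, read luminescence.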
# * marks the source's active call; other numbers are inactive results; ? = inconclusive; / = not tested or not shown; [ ] = dose if it differs, or a comment. Most compounds without a hit are left out; they make up all but 19% or so of the library. Unless noted, calls come from the whole dose curve; as a rule, active = well fitted curve in the direction sought with a large enough effect; inconclusive = small, poorly fitted or top-dose-only effect, or another doubt; inactive = no such curve, though single readings can be large; an effect the other way counts as inactive or inconclusive. % is set by controls: 0 for no effect and ±100 for the full control effect.
SMILES,Giardia kill,DT40 TDP1 no CPT,TDP1 cell CPT,IL1B secr inh,TDP1 block,ELG1 repair inh
O=S(=O)(c1ccccc1)c1ccc(N2CCCCCC2)cc1,-1,?,?,6,/,18%
Cc1ccsc1C(=O)Nc1ccc(OCc2ccccc2)cc1,7,?,-17%,-13,1%,?
CCNC(=S)N(CCc1c(C)[nH]c2ccccc12)Cc1cc(OC)c(OC)c(OC)c1,-14,10µM*,16µM*,-26,9%,-13%
Cc1cc([N+](=O)[O-])ccc1NC(=O)Cc1ccc(F)cc1,4,-3%,6%,-59*,5%,-4%
CCOc1ccccc1CNC(=O)CCc1c(C)nn(-c2ccc(N3CCCCC3)nn2)c1C,/,21µM*,?,/,5%,/
CSc1nc(C)c2c(n1)N(c1ccc(C(C)C)cc1)CC2,9,21µM*,?,17,-2%,0%
O=S(=O)(NCCc1ccccc1)c1ccc(N2CCCCS2(=O)=O)cc1,/,23µM*,18µM*,/,1%,/
COc1ccccc1C(=O)OCC(=O)NC1CCCC1,5,-1%,0%,25,/,?
Cc1ccc(NCC(=O)Nc2cccc(F)c2)cc1S(=O)(=O)N1CCCCCC1,8,16µM*,?,-75*,2%,14%
CCOc1ccccc1CN1CCc2nc(Nc3ccccc3)ncc2C1,/,?,?,/,6%,/
CC1=C(c2ccc(Cl)cc2)[N+](=O)C(C)(C)N1[O-],10,?,16µM*,-3,-5%,10%
CC(=O)N1c2ccc(S(=O)(=O)NCCC(=O)Nc3ccc(Cl)cc3)cc2CC1C (centres undefined),/,?,18µM*,3,/,/
Cc1cccc2cc(CN(CCCO)C(=O)Nc3cccc(Cl)c3)c(=O)[nH]c12,-6,21µM*,23µM*,-25,3%,13µM*
Cc1ccc(-c2cccc(C(=O)NCc3ccccc3)n2)c2ccccc12,-6,?,?,-11,0%,-2%
NC(=O)c1sc2nc3c(c(-c4ccco4)c2c1N)CCC3,-16,14µM*,?,-80*,6%,?
COc1ccc(C=NNC(=S)Nc2ccc(F)cc2)cc1OC,-6,2.1µM*,3.3µM*,16,/,/
COC(=O)c1c(-c2cccs2)csc1NC(=O)c1ccc(Cl)cc1,/,-62%,16µM*,/,-14%,/
O=c1c2c([nH]c3ccc(Br)cc13)CCCC2,5,?,23µM*,-10,1%,-9%
Cc1csc(=Nc2ccc(S(=O)(=O)N3CCOCC3)cc2)n1Cc1ccco1,3,23µM*,23µM*,-8,8%,15µM*
O=C(O)CC(NC(=O)C12CC3CC(CC(C3)C1)C2)c1ccc(OC2CCCC2)cc1 (centres undefined),-18,-9%,7%,20,1%,-9%
Nn1cc(-c2ccccc2)nc1SCC(=O)NCCN1C(=O)CSC1=O,6,-3%,-5%,18,2%,0%
COc1ccc(NC(=O)N2CCN(C(=O)C(Cc3ccc(F)cc3)NC(C)=O)CC2)cc1 (centres undefined),-16,2%,-3%,-10,-1%,?
COc1cccc(C(=O)Nc2cc(NC(=O)c3cccs3)ccc2C)c1,0,-19%,-24%,-25,6.3µM*,?
CC(C)c1ccc(-c2csc(NC(=O)c3cccs3)c2C(=O)O)cc1,?,?,?,0,0%,?
N[C@H](Cc1cc(I)c(Oc2ccc(O)c(I)c2)c(I)c1)C(=O)O,/,/,/,/,12%[21 µM],/
SMILES,Giardia kill,DT40 TDP1 no CPT,TDP1 cell CPT,IL1B secr inh,TDP1 block,ELG1 repair inh
COc1ccc(C(C(=O)NC2CCCCC2)N(Cc2cccs2)C(=O)Cc2c[nH]c3ccccc23)cc1 (centres undefined),-15,18µM*,4.6µM*,-59*,5%,?
N#Cc1cccc(NC(=O)N2CC[C@@]3(CCCN(C(=O)c4cccc(F)c4)C3)C2)c1,/,21µM*,-25%,/,/,/
c1ccc(-c2cc(-c3nc4ccccc4[nH]3)c3ccccc3n2)cc1,16,?,?,-67*,0%,21µM*
O=[N+]([O-])c1ccc(Cl)c(NC(=S)N2CCCC2)c1,-4,-13%,-14%,-15,8%,?
CCc1nc(Nc2cc(OC)ccc2OC)c2oc3ccccc3c2n1,-9,?,?,10,/,-18%
NS(=O)(=O)c1ccc(N2C(=O)C3CC=CCC3C2=O)cc1 (centres undefined),1,-5%,-3%,14,56µM*,1%
CCOC(=O)N1CCN(C(=O)c2ccc(-c3ccccc3OC)nc2N2CCC(N3CCCC(CO)C3)CC2)CC1 (centres undefined),/,-18%,18%[9.04 µM],/,/,/
O=C1CN(C(=O)CSc2nc3ccccc3c(=O)n2Cc2ccc(F)cc2)c2ccccc2N1,-1,?,-28%,-71*,0%,?
COc1cc2c(C#N)c(N3CCc4ccccc4C3)nc(N)c2c(N)n1,6,21µM*,21µM*,-54*,8%,?
COc1cc(O)c(C(CCN2CCN(c3ccccc3)CC2)c2ccc3c(c2)OCO3)c(OC)c1 (centres undefined),-14,16µM*,23µM*,?,23%,-18%
COc1cc(/C=C2/SC(=S)N(CC3CCCO3)C2=O)ccc1O (centres undefined),8,?,-19%,-74*,7%,?
O=C(Oc1cccc2cccnc12)c1ccc2c(c1)OCCO2,?,1µM*,0.65µM*,-5,2%,10µM*
COc1cc(C(=O)N(C(C)C)C2CCCCC2)cc(OC)c1OC,/,10µM*,12µM*,21,/,/

# Screening data: PubChem BioAssay, National Center for Advancing Translational Sciences (NCATS)
